Potency and viability, % of control data for 26 molecules are collected here from PubChem BioAssay (NCATS).

Molecules are shown by their SMILES. Inconclusive results are not listed. The source made the active and inactive calls. The call rests on the fitted dose curve; in most records, active means well fitted cell-killing curve with a large enough effect; inconclusive means small, poorly fitted or top-dose-only effect, or effect the other way; inactive means no such curve, though single readings can be large or run the other way.
Potency means the concentration at half of the fitted maximal effect.

The assay in a line: Viability qHTS for spleen associated tyrosine kinase inhibitor (SYKi) drug resistant MV4-11 cells (AID 1963824). Further: nearly all actives have a fitted effect of over 35% in size. The note with it: SYKi-resistant MV4-11 viability, CellTiter-Glo, 72 h; series mostly up to 45 µM. The gist of the method:
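SYK-inhibitor-resistant MV4-11 AML cells were seeded at 500 per well onto compound and cultured 72 hours (37 °C, 5% CO2). CellTiter-Glo was then added, and after 10 min at room temperature, luminescence gave viability.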
For the molecule `C=C1[C@H](OC(C)=O)[C@H]2[C@@H](OC(C)=O)[C@](C)(OC(C)=O)C[C@]2(OC(C)=O)C(=O)[C@H](C)/C=C/C(C)(C)C(=O)[C@H](OC(=O)C(C)CC)[C@H]1OC(C)=O` (stereo partly specified), the Potency result was “inactive”. For `CC1OC(O[C@H]2[C@@H](O)C[C@@]3(C)C([C@H](O)C[C@]4(C)C3CC=C3C5CC(C)(C)CC[C@]5(C(=O)OC5OC(CO)C(O)C(O)C5OC5OCC(OC6OCC(OC7OCC(O)C(O)C7O)C(O)C6O)C(OC6OCC(O)(CO)C6O)C5O)CC[C@]34C)[C@]2(C)CO)C(O)C(O)C1O` (stereo partly specified), the viability, % of control is 97% [at 9.25 µM] (inactive). For `Fc1ccccc1CNCc1ccc(-c2ccnc3[nH]ccc23)cc1`, the Potency was 9.2 µM (active). On to `C=C1C(=O)O[C@@H]2CC(C)=C([C@@H](C)CCCO)[C@@H](OC(=O)C(C)C)[C@H]12`, for which the Potency is 4.04 µM (active). For the molecule `Nc1nc2ccc([N+](=O)[O-])cc2s1`, the Potency is 27.3 µM (active). On the same count and under the same terms, the value for `CC1CCN(C(c2ccc(F)cc2)c2ccc(C(C)C(=O)O)cc2-c2ccc(C(F)(F)F)cc2)CC1` (stereo unspecified) was 6.51 µM (active). Same read-out and setting: the value for `CC(C)NC[C@H](O)COc1ccc(CCOCC2CC2)cc1` was “inactive”; that for `CN(CCOc1ccc(-c2ccc3c(c2)OCO3)cc1C(C)(C)C)CC(=O)O` was 16.6 µM (active); that for `Nc1nc2c(c(=O)[nH]1)C[C@@H](CCc1ccc(C(=O)N[C@@H](CCC(=O)O)C(=O)O)cc1)CN2` was 0.0092 µM (active). As to `COc1c(C(C)C)c(O)c(O)c2c1C(OC)[C@H]1OC(=O)[C@@]23CCCC(C)(C)[C@H]13` (stereo partly specified), the Potency is 14.3 µM (active). Still for that read-out and setting: in the case of `COc1ccc2c(c1O[C@H]1CCNC1)CCC2` it was “inactive”. Still for that read-out and setting: in the case of `C[C@H](C(=O)NC1CCCC1)N(C(=O)Cn1nnc(-c2ccc3c(c2)OCO3)n1)C1CCCCC1` it was 2.91 µM (active).

For the molecule `CC1OC(OC2C(CO)OC(OCC3OC(OC(=O)C45CCC(C)(C)CC4C4=CCC6C7(C)CCC(OC8OC(CO)C(O)C(OC9OC(CO)C(O)C(O)C9O)C8O)C(C)(C)C7CCC6(C)C4(C)CC5)C(O)C(O)C3O)C(O)C2O)C(O)C(O)C1OC1OC(CO)C(O)C(O)C1O` (stereo unspecified), the viability, % of control was 88.5% [at 9.25 µM] (inactive). For the molecule `CC[C@]1(O)C[C@H]2CN(CCC3C(=Nc4ccccc43)[C@@](C(=O)OC)(c3cc4c(cc3OC)N(C)[C@H]3[C@@](O)(C(N)=O)[C@H](O)[C@]5(CC)C=CCN6CC[C@]43[C@@H]65)C2)C1` (stereo partly specified), the Potency was 0.0366 µM (active). Same read-out and setting: the value for `Oc1ccc(-c2cnc3ccc(NCc4ccco4)nn23)cc1` was 0.092 µM (active); that for `COc1ccnc(CS(=O)c2nc3cc(OC(F)F)ccc3[nH]2)c1OC` (stereo unspecified) was “inactive”; that for `COC(=O)C[C@H]1C(C)(C)[C@H](OC(C)=O)C2CC3=C4CC(=O)O[C@@H](c5ccoc5)[C@]4(C)CCC3[C@@]1(C)C2=O` (stereo partly specified) was 3.55 µM (active). As for `COC1CC(O[C@H]2CC[C@@]3(C)C(=CC[C@]4(O)C3[C@H](OC(C)=O)[C@@H](OC(=O)c3ccccc3)[C@]3(C)[C@@H](C(C)=O)CC[C@@]34O)C2)OC(C)C1OC1CC(OC)C(OC2CC(OC)C(OC3OC(C)C(OC4OC(CO)C(O)C(O)C4O)C(OC)C3O)C(C)O2)C(C)O1` (stereo partly specified), the viability, % of control is 66.2% [at 9.25 µM] (inactive).

Turning to `COC(=O)C1=C(C)NC(C)=C(C(=O)OC(C)(C)CN(C)CCC(c2ccccc2)c2ccccc2)C1c1cccc([N+](=O)[O-])c1` (stereo unspecified), the Potency is 9.44 µM (active). Consider `CC(=O)OCC(=O)O[C@@H]1[C@H]2[C@@H](OC(=O)c3ccccc3)[C@@H](C)C[C@]2(O)[C@H](OC(C)=O)C2(C)[C@H]3CC(C)(C)C(=O)[C@@H]3CC1(OC(C)=O)[C@@H]2OC(C)=O` (stereo partly specified), for which the Potency entry is “inactive”.

As for `CC(=O)OC1CC2C(C)(C)C(=O)C=CC2(C)C2CC(=O)C3=C(CCC3C3=CC(O)OC3=O)C12C` (stereo unspecified), the Potency is 11.2 µM (active). The same measure, in the same setting: in the case of `C=CC1(C)C=C2CCC3C(C)(C)C(O[C@@H]4O[C@@H](CO)[C@H](O)[C@H]4O)CCC3(C)C2CC1O[C@@H]1O[C@H](C)[C@H](O)[C@H](O)[C@H]1O` (stereo partly specified) it was “inactive”. Still for that read-out and setting: the value for `CC(C)=CCC/C(C)=C/COCC1OC(n2ccc(=O)[nH]c2=O)C(O)C1O` (stereo unspecified) was 11.4 µM (active).

Turning to `CNc1nc(Nc2ccc(C(=O)N3CCOCC3)cc2OC)nc2[nH]cc(Cl)c12`, the Potency was 6.51 µM (active). Regarding `C/C(=C\CO)CC/C=C(\C)C(=O)O[C@H]1[C@H](OC2OC=C(C(=O)O)C3CCC(C)(O)C23)O[C@H](CO)[C@@H](O)[C@@H]1O` (stereo partly specified), the Potency result is “inactive”. On the same count and under the same terms, the value for `CC(C)S(=O)(=O)NC[C@H](C)c1ccc(-c2ccc(CCNS(C)(=O)=O)cc2)cc1` was 2.31 µM (active).
